Inconclusive results are not listed. Activity calls are given as the source filed them. Calls come from the whole dose curve; as a rule, active = well fitted curve in the direction sought with a large enough effect; inconclusive = small, poorly fitted or top-dose-only effect, or another doubt; inactive = no such curve, though single readings can be large; an effect the other way counts as inactive or inconclusive.
Key:
[1] = Cell Viability - SH-SY5Y (AID 544); details: SH-SY5Y neuroblastoma cell viability; viability change, negative = cytotoxic: at 92.2 µM (top of the series);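 note: cells exposed to compound for 40 hours; nearly all actives have a fitted effect of over 55% in size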
Summary of the method: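 SH-SY5Y human neuroblastoma cells (1500/well) incubated 5 h, then compound-treated 40 h at 37 °C in complete medium. Viability read as intracellular ATP by CellTiter-Glo luminescence after 20 min; AC50 from Hill-equation fits of qHTS concentration-response.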

[2] = Cell Viability - Renal Proximal Tubule (AID 545);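 note: cells exposed to compound for 40 hours; nearly all actives have a fitted effect of over 40% in size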
Summary of the method: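 Luminescent ATP signal (CellTiter-Glo) served as the viability read-out after 40 hr compound exposure of freshly isolated rat proximal tubule cells at 37 °C. Concentration-dependent ATP loss was fitted with the Hill equation to give AC50.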

[3] = Cell Viability - Mesenchymal (AID 546);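 note: cells exposed to compound for 40 hours before reading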
Summary of the method: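 Normal human renal glomerulus-derived kidney mesenchymal cells, 1000 per well in complete medium, were treated with compounds for 40 hr at 37 °C. Viability was read as intracellular ATP by CellTiter-Glo luminescence; AC50 values came from Hill-equation fits of qHTS concentration-response data.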

[4] = Cellular Toxicity (caspase-3) HepG2 (AID 654);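 note: cells exposed to compound for 16 hours before reading; 0% = DMSO alone and 100% = caspase signal from 100 µM tamoxifen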
Summary of the method: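 HepG2 cells (1500/well) were treated 16 h at 37 °C in complete medium, then caspase 3/7 activity was read by Caspase-Glo luminescence. Data were normalized to DMSO and 100 uM tamoxifen; AC50 came from Hill-equation fits of qHTS concentration-response.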

[5] = Cellular Toxicity (caspase-3) Jurkat (AID 655); details: Jurkat caspase-3 activation, luminescence; caspase-3 activation: at 92.2 µM (top of the series), DMSO = 0%, tamoxifen = 100%;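 note: cells exposed to compound for 16 h at 37 °C before reading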
Summary of the method: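 5000 Jurkat cells/well; compound 16 hr, 37 °C; Caspase-Glo 3/7 added, 20 min RT; luminescence read. Norm: DMSO = 0%, tamoxifen 100 uM = 100%. AC50, Hill model.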

[6] = Cellular Toxicity (caspase-3) HUV-EC-C (AID 656)
Summary of the method: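 qHTS; HUV-EC-C, 1000 cells/well; 5 hr settle, 16 hr cmpd, 37°C; Caspase-Glo 3/7, 20 min RT; luminescence. Norm: DMSO = 0%, tamoxifen 100 uM = 100%. Hill-fit AC50.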

[7] = Cellular Toxicity (caspase-3) SHSY5Y (AID 657)
Summary of the method: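 qHTS, SH-SY5Y, 1500 cells/well, 5 h pre-incubation 37 °C; compound 16 h 37 °C; Caspase-Glo 3/7 1 h RT; luminescence. Norm.: DMSO = 0, 10 uM staurosporine = 100%. Hill fit → AC50.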

[8] = Cellular Toxicity (caspase-3) BJ (AID 658);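 note: 0% = DMSO basal and 100% = 10 µM staurosporine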
Summary of the method: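 Luminescent aminoluciferin-substrate cleavage reports caspase 3/7 activity in normal human BJ fibroblasts after 16 hr compound exposure at 37 °C. Normalized to DMSO (basal) and 10 uM staurosporine (100%); AC50 from Hill fit of concentration-response.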

[9] = Cellular Toxicity (caspase-3) MRC-5 (AID 659);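 note: 0% = DMSO basal and 100% = 10 µM staurosporine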
Summary of the method: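 Luminescence from caspase-cleaved aminoluciferin substrate (Caspase-Glo 3/7, 1 hr RT) reports caspase 3/7 activity in MRC-5 lung fibroblasts after 16 hr compound exposure. Normalized to DMSO basal and 10 uM staurosporine as 100%; AC50 from Hill fits.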

[10] = Cellular Toxicity (caspase-3) Mesangial (AID 660); details: mesangial cells, normalized: DMSO 0%, 100 µM tamoxifen 100%; at 91.7 µM (top of the series);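 note: cells exposed to compound for 16 h before the caspase read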
Summary of the method: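 Human renal glomerular mesangial cells, 1000/well, 5 h at 37 C before 16 h compound treatment. Caspase-Glo 3/7 luminescence after 20 min; normalized to DMSO and 100 uM tamoxifen, AC50 from Hill fit.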

[11] = Cellular Toxicity (caspase-3) SK-N-SH (AID 661);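 note: 0% = DMSO basal and 100% = 10 µM staurosporine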
Summary of the method: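 Human SK-N-SH neuroblastoma cells, 1500/well, were exposed to compounds for 16 hours at 37 °C. Caspase-Glo 3/7 luminescence was normalized to DMSO (basal) and 10 uM staurosporine (100%), and AC50 came from a Hill fit.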

[12] = Cellular Toxicity (caspase-3) H-4-II-E (AID 663); details: H-4-II-E rat hepatoma, scaled: DMSO 0%, 100 µM tamoxifen 100%; at 92.2 µM (top of the series);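 note: cells exposed to compound for 16 hr before readout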
Summary of the method: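 Luminescence from caspase-cleaved aminoluciferin substrate, read 20 min after reagent addition, reports caspase 3/7 activation in rat H-4-II-E cells after 16 hr compound exposure. Normalized to DMSO (basal) and 100 uM tamoxifen (100%); AC50 from Hill fits.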

[13] = Cellular Toxicity (caspase-3) Hek293 (AID 664); details: HEK293 caspase-3 activation, DMSO = 0%, 100 µM tamoxifen = 100%; at 92.2 µM (top of the series);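 note: cells exposed to compound for 16 h at 37 °C before readout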
Summary of the method: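 HEK293 cells in complete medium treated 16 h at 37 °C, then Caspase-Glo 3/7 luminescence read after 20 min at room temperature. Normalized to DMSO and 100 uM tamoxifen; AC50 from Hill fit of concentration-response.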

[14] = Cellular Toxicity (caspase-3) N2a (AID 665);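 note: compound exposure lasted 16 h at 37 °C before readout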
Summary of the method: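 Mouse N2a neuroblastoma cells, 1500 per well, treated 16 h at 37 °C in complete medium; caspase-3/7 activity by Caspase-Glo luminescence after 1 h. Normalized to DMSO and 10 uM staurosporine; AC50 from Hill fits.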

[15] = Cellular Toxicity (caspase-3) NIH 3T3 (AID 666);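 note: 0% = DMSO basal and 100% = 100 µM tamoxifen stimulation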
Summary of the method: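 Mouse NIH 3T3 fibroblasts (1000/well) treated 16 h at 37 C; caspase-3/7 activity measured by Caspase-Glo 3/7 luminescence after 20 min. Normalized to DMSO and 100 uM tamoxifen; AC50 from Hill fits.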

[16] = Cellular Toxicity (caspase-3) Renal Proximal Tubule (AID 667); details: Potency: caspase-3 activation;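 note: cells exposed to compound for 16 hours at 37 °C before detection; 0% = DMSO basal and 100% = 10 µM staurosporine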
Summary of the method: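 AC50 derived by standard Hill fit of concentration-response data, normalized between DMSO basal and 10 uM staurosporine as 100% stimulation. Cells: primary rat kidney proximal tubule, 16 h treatment at 37 °C.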

[17] = biological target: Cytochrome P450 3A4 (Homo sapiens) (UniProt P08684); experiment: qHTS Assay for Inhibitors and Substrates of Cytochrome P450 3A4 (AID 884); note: % is set by controls: 0 for no effect and ±100 for the full control effect; nearly all actives have a fitted effect of over 50% in size
Summary of the method: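 20 nM human CYP3A4 with 25 uM Luciferin-PPXE (at KM) in 200 mM KPO4, preincubated 10 min with compound; NADPH regeneration started a 60 min RT reaction. Luciferin detected by luminescence, normalized to 57 uM ketoconazole as full inhibition.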

[18] = Cell Viability - H-4-II-E (AID 543);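 note: cells exposed to compound for 40 hours; % is set by controls: 0 for no effect and ±100 for the full control effect; nearly all actives have a fitted effect of over 35% in size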
Summary of the method: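 Rat hepatoma H-4-II-E cells, 1500 per well, treated 40 h at 37 °C in complete medium. Cellular ATP read by CellTiter-Glo luminescence; AC50 from Hill fits of concentration-response.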

[19] = Cell Viability - LYMP2-001 (AID 921);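 note: cells exposed to compound for 24 h at 37 °C; 0% = DMSO only and full inhibition = tetraoctylammonium bromide control wells; nearly all actives have a fitted effect of over 70% in size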
Summary of the method: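 Steps: seed 2500 lymphoblastoid cells/well; 5 hr, 37 C; add compound; 24 hr, 37 C; CellTiter-Glo reagent, 30 min room temperature; read luminescence. Concentration-response modeled by Hill equation for AC50.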

[20] = biological target: Cytochrome P450 3A4 (Homo sapiens) (UniProt P08684); experiment: qHTS Assay for Activators of Cytochrome P450 3A4 (AID 885); note: nearly all actives have a fitted effect of over 65% in size
Summary of the method: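 Signal was normalized against complete inhibition by 57 uM ketoconazole. The reaction used 20nM CYP3A4 with 25uM Luciferin-PPXE, 10-min compound preincubation and a 60-min NADPH-supported step at RT.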

Chain of Cytochrome P450 3A4 (Homo sapiens) (P08684 whole entry, looked up): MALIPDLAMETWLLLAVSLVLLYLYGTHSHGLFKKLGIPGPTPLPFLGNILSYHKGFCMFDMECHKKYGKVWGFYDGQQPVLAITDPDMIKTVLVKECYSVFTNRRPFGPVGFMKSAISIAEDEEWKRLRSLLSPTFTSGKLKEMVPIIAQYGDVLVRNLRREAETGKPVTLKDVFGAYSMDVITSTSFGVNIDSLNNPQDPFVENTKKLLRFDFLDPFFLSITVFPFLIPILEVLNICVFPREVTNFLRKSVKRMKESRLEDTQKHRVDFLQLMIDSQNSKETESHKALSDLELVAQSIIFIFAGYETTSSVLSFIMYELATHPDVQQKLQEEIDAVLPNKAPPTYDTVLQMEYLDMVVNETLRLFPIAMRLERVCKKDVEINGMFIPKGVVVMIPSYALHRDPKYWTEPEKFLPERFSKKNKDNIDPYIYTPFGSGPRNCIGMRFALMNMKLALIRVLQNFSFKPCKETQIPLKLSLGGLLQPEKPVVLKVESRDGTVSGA

O=C1OC(=O)c2c(Br)c(Br)c(Br)c(Br)c21
inactive: Potency [1] | Potency [2] | Potency [3] | Potency [4] | caspase-3 activation [5] -0.0657% | outcome [6] | outcome [7] | outcome [8] | outcome [9] | caspase-3 activation [10] 0.186% | outcome [11] | caspase-3 activation [12] 0.557% | caspase-3 activation [13] 1.35% | outcome [14] | outcome [15] | Potency [16] | Potency [17]

C/C=C1\CC2C=CC1C2 (centres undefined)
inactive: Potency [18] | Potency [2] | Potency [4] | caspase-3 activation [5] -1.14% | outcome [7] | outcome [8] | outcome [9] | caspase-3 activation [10] -0.567% | outcome [11] | caspase-3 activation [12] 0.51% | caspase-3 activation [13] -0.412% | outcome [14] | outcome [15] | Potency [16] | Potency [17] | Potency [19]

NS(=O)(=O)O
inactive: Potency [18] | Potency [2] | Potency [3] | Potency [4] | outcome [6] | outcome [7] | outcome [8] | outcome [9] | outcome [11] | caspase-3 activation [12] 1.83% | caspase-3 activation [13] 1.35% | outcome [14] | outcome [15] | Potency [16] | Potency [17] | Potency [19]

CCC=O
inactive: Potency [1] | Potency [2] | Potency [3] | Potency [4] | caspase-3 activation [5] 3.47% | outcome [6] | outcome [7] | outcome [8] | outcome [9] | caspase-3 activation [10] -0.374% | outcome [11] | caspase-3 activation [12] 0.94% | caspase-3 activation [13] 1.43% | outcome [14] | outcome [15] | Potency [16] | Potency [17]

C[C@@H]1O[C@@H](O[C@@H]2[C@@H](O)[C@H](OCCc3ccc(O)c(O)c3)O[C@H](CO[C@@H]3O[C@H](CO)[C@@H](O)[C@H](O)[C@H]3O)[C@H]2OC(=O)/C=C/c2ccc(O)c(O)c2)[C@H](O)[C@H](O)[C@H]1O
inactive: Potency [18] | Potency [2] | Potency [4] | caspase-3 activation [5] -3.29% | outcome [6] | outcome [7] | outcome [9] | caspase-3 activation [10] -1.14% | caspase-3 activation [12] -0.514% | caspase-3 activation [13] -1.55% | outcome [14] | outcome [15] | Potency [16] | outcome [20] | Potency [19]

CC(=O)Nc1ccc(C)cc1
inactive: Potency [18] | Potency [2] | Potency [3] | Potency [4] | caspase-3 activation [5] 1.97% | outcome [6] | outcome [7] | outcome [8] | caspase-3 activation [10] 0.522% | outcome [11] | caspase-3 activation [12] 0.606% | caspase-3 activation [13] 0.349% | outcome [14] | outcome [15] | Potency [16] | Potency [19]

C=CCOC(=O)CCCCCCCC
inactive: Potency [18] | Potency [2] | Potency [3] | Potency [4] | caspase-3 activation [5] -0.392% | outcome [6] | outcome [7] | outcome [8] | caspase-3 activation [10] 0.626% | outcome [11] | caspase-3 activation [12] -0.694% | caspase-3 activation [13] 1.74% | outcome [14] | outcome [15] | Potency [16] | Potency [17] | Potency [19]

— PubChem BioAssay (NCATS)
